Rows were chosen to be rich in hits. Some 6.2% of all compounds tested hit in one or more screens of this group.
ATXN2 expr inh: inhibitors of ATXN2 expression; HEK-293 ATXN2-luciferase reporter, luminescence, 24 h; Potency, µM (titrated, usually from 57 µM), for the others: at the top dose activity change, negative = inhibition, actives largely listed as inhibitors; 360,000 compounds, 0.72% hits; AID 1745845; also: % is scaled to controls: 0 for no effect and ±100 for the full control effect; nearly all actives have a fitted effect of over 55% in size
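ATXN2-luciferase reporter cells (luciferase flanked by upstream and downstream ATXN2 gene portions) were treated 24 h at 37 °C with compounds at up to 57 uM. SteadyGlo luminescence gave expression; GF-AFC fluorescence gave viability.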
HT1080-NT tox: kills 2HG-producing HT-1080-NT fibrosarcoma cells. HT-1080-NT fibrosarcoma viability, CellTiter-Glo ATP luminescence, 48 h. 360,000 compounds, 1.6% hits. Potency, µM (doses to about 46.1 µM), without a hit: at the highest dose activity, negative = less viability, hits mostly cytotoxic;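 also: NT is the 2HG producing partner of a matched IDH1 knockdown line; 0% = DMSO-treated cells and -100% = media-only wells without cells; nearly all actives have a fitted effect of over 55% in size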
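Toxicity toward the 2HG-producing NT line was scored as %Activity, normalised to DMSO and no-cell wells, from CellTiter-Glo luminescence after 48 hours' treatment.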
KB-3-1 cytotox: kills parental KB-3-1 adenocarcinoma cells | 400,000 compounds, 1.4% hits | KB-3-1 viability, CellTiter-Glo ATP luminescence, 72 h | Potency, µM (top dose mostly 46.1 µM), usual class: cytotoxic; also: % is scaled to controls: 0 for no effect and ±100 for the full control effect; nearly all actives have a fitted effect of over 60% in size
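Here the drug-naive KB-3-1 line serves as comparator for MDR sub-line selectivity; cells received compound titrations, 72 h at 37 °C, then CellTiter-Glo readout.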
ATXN viability: cell viability loss in ATXN counter-screen; S2 cells (HEK-293 line with an ATXN2-luciferase reporter) viability, CellTiter-Fluor protease fluorescence, 24 h; Potency, µM (top dose mostly 56.7 µM), actives largely listed as cytotoxic; 400,000 compounds, 0.49% hits; also: nearly all actives have a fitted effect of over 40% in size
HT1080 IDH1KD tx: HT-1080 IDH1 knockdown cell toxicity (counter line) | HT-1080 IDH1 knockdown viability, ATP luminescence, 48 h | Potency, µM (highest dose often 46.1 µM), for the others: at the highest dose activity, negative = toxicity, most hits filed as cytotoxic | 360,000 compounds, 2% hits;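 also: 0% = DMSO wells and -100% = cell-free medium wells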
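CellTiter-Glo luminescence after 48 h compound exposure at 37 degrees C of IDH1-knockdown HT-1080 cells in 5% FBS RPMI. %Activity scaled between DMSO wells and cell-free media wells, with curves fitted and assigned curve classes.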
KB-V1 MDR tox: kills drug-selected multidrug resistant KB-V1 cells; Potency, µM (series often up to 46.1 µM), usual class: cytotoxic; KB-V1 MDR cells viability, CellTiter-Glo, 72 h; AID 1347076; 400,000 compounds, 3.4% hits; also: % is scaled to controls: 0 for no effect and ±100 for the full control effect; nearly all actives have a fitted effect of over 60% in size
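Cells of the MDR subline KB-V1 are plated, dosed with compound at multiple concentrations, and incubated 72 h at 37 degrees C; CellTiter-Glo is then added and luminescence read after 10 min.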
The depositor's hits bear a star; i = inactive; ? = inconclusive; . = no result given; ! = not active in a repeat; [ ] = dose if it differs, or a comment. Calls follow the shape of the dose curve; as a rule, active = well fitted curve in the direction sought with a large enough effect; inconclusive = small, poorly fitted or top-dose-only effect, or another doubt; inactive = no such curve, though single readings can be large; an effect the other way counts as inactive or inconclusive. Potency is read from the fitted curve at half-maximal effect.

SMILES	ATXN2 expr inh	HT1080-NT tox	KB-3-1 cytotox	ATXN viability	HT1080 IDH1KD tx	KB-V1 MDR tox
Cc1ccc(C(=O)Nc2ccc(Cl)cc2C(=O)c2ccccc2)cc1	-6%	10%	i	i	-6%	21µM*
C[C@@H]1O[C@@H](O[C@H]2C[C@@H](O)[C@]3(CO)[C@H]4[C@H](O)C[C@]5(C)[C@@H](C6COC(=O)C6)CC[C@]5(O)[C@@H]4CC[C@]3(O)C2)[C@H](O)[C@H](O)[C@H]1O (stereo partly drawn)	0.56µM*	1.8µM*	?	?	0.82µM*	1.6µM*
CCOc1cc(CNC(C)C(O)c2ccccc2)cc(Cl)c1OCC (stereo not drawn)	-23%	?	?	?	-29%	i
Cc1ccc2c(c1)C1CN(C)CCC1N2 (stereo not drawn)	-1%[25.6 µM]	.	.	i	.	.
CC(C)CC[C@@H](O)[C@](C)(O)C1CC[C@@]2(O)C3=CC(=O)[C@@H]4C[C@@H](O)[C@@H](O)C[C@]4(C)C3CC[C@]12C (stereo partly drawn)	-1%	?	i	i	9%	i
O=[N+]([O-])c1ncc[nH]1	-3%	.	.	.	.	.
CN(C)CCc1c[nH]c2cccc(O)c12	?	.	.	i	.	.
CCOc1cc2c(cc1OCC)-n1cccc1C(c1ccc(C)cc1C)NC2 (stereo not drawn)	?	?	?	?	21µM*	?
NC(Cc1ccc(F)cc1)c1csc(Nc2cnccn2)n1 (stereo not drawn)	10%	?	i	i	-13%	i
O=C(CC1CCCCC1)c1c(O)c2ccccc2oc1=O	6%	7.9µM*	5.8µM*	i	?	i
O=c1[nH]c2ccccc2n1C1CCN(C(c2ccnc3ccccc23)c2nnnn2-c2ccc3c(c2)OCCO3)CC1 (stereo not drawn)	0%	?	?	?	16µM*	?
C=C(C)COc1ccc(-c2n[nH]c(C)c2-c2ccc(Br)cc2)c(O)c1	-23%	10µM*	?	.	10µM*	?
O=C1CN=C(c2ccccc2)c2c(sc3c2CCCC3)N1	-19%	?	i	?	23µM*	?
CC[C@H]1CN2CCc3cc(OC)c(OC)cc3C2C[C@@H]1C[C@H]1NCCc2cc(OC)c(OC)cc21 (stereo partly drawn)	-76%	0.052µM*	0.21µM*	?	0.052µM*	2.1µM*
CN(C)c1ccc(/C=C/C=C/c2sc3ccccc3[n+]2C)cc1	?	21µM*	10µM*	?	?	i
C(#CCN1CCOCC1)COC/C=C/c1ccccc1	14%	-4%	i	i	2%	21µM*
C[C@H]1CNC(=O)c2c(C(=O)N3CCN(C(=O)OC(C)(C)C)CC3)ncn21	?	-8%	i	?	-11%	i
COc1cc(C(=O)N/N=C/C23CC[C@@H](O)CC2(O)CC[C@@H]2[C@@H]3CCC3(C)C(C4=CC(=O)OC4)CCC23O)ccc1O (stereo partly drawn)	?	-27%	i	i	23µM*	i
CC(Cc1ccccc1)N(C)Cc1ccco1 (stereo not drawn)	0%	.	.	i	.	.
O=S1(=O)N(Cc2ccccc2Cl)CCCN1Cc1ccccc1Cl	0%	.	i	i	.	i
CC(=O)c1ccc2c(c1)N(CCCN(C)C)c1ccccc1S2	?	?	i	?	-78%	?
C=CCn1c(O)c(C(C)=Nc2ccc(N(CC)CC)cc2)c(=O)[nH]c1=O	-4%	?	5.8µM*	?	?	12µM*
O=C(CC1CCCCC1)N1CCC(c2nc(-c3ccc(S(=O)(=O)N4CCCC4)cc3)no2)CC1	?	4%	i	?	2%	15µM*
O=C(c1ccc(CS(=O)(=O)c2ccccc2)o1)N1CCC2(CC1)OCCO2	4%	12%	i	i	1%	13µM*
COc1ccc(-n2cc(-c3ccccc3)c3c(N4CCN(CCO)CC4)ncnc32)cc1	?	16µM*	i	?	?	i
SMILES	ATXN2 expr inh	HT1080-NT tox	KB-3-1 cytotox	ATXN viability	HT1080 IDH1KD tx	KB-V1 MDR tox
CCOc1cc2c(cc1OCC)-n1cccc1C(c1cc(C)c(OC)cc1C)NC2 (stereo not drawn)	.	-20%	i	?	-16%	i
Cc1cccc(NC(=S)N/N=C/c2ccc([N+](=O)[O-])s2)c1	20µM*	18µM*	?	.	?	i
CCOC(=O)c1ncn2c1CN(C)C(=O)c1cc(F)ccc1-2	2%	0%	i	i	?	i
COC1=C(C)C(=O)C2=C(C1=O)C(CO)N1C(C#N)C3CC4C(C1C2N1CCOC41)N3C (stereo not drawn)	?	-17%	?	?	0.65µM*	0.58µM*
Cc1cc(C)c(C)c(/C=C(/C#N)C(N)=S)c1C	-1%	?	i	i	?	i
C[C@H]1COC(=O)[C@@H](Cc2ccc(F)cc2)CC/C=C/C[C@H](CC(=O)N(CCO)Cc2ccccc2)C(=O)N1	-15%	-1%	i	i	-4%	i
CO[C@@H](C)[C@](O)(C(=O)OCC1=CCN2CC[C@@H](O)[C@H]12)C(C)C	.	.	.	i	.	.
CC1Cc2ccccc2CN1 (stereo not drawn)	.	.	i	.	.	i
Clc1ccc(OCCCN2CCCC2)cc1Cl	-14%	?	i	i	-22%	i
Oc1ccc(Cl)cc1Cc1ccccc1	?	-4%	i	?	-8%	i
COc1ccc(N2CCN(Cc3nc4ccccc4[nH]3)CC2)cc1	11%	-2%	i	i	-3%	i
COc1cc2c3cc1Oc1cc(ccc1O)C[C@@H]1c4c(cc(OC)c(O)c4Oc4cccc(c4)C[C@H]3N(C)CC2)CC[N+]1(C)C	.	.	.	i	.	.
CCCCOc1nc2ccccc2c(=O)n1-c1ccccc1	-8%	13%	i	?	9%	16µM*
Cc1nc2cc(C(F)(F)F)ccc2n1C1CCN(Cc2nnnn2CCc2ccccc2)CC1	-25%	18µM*	?	i	?	?
Cc1ccc2c(c1)[C@]13CCCC[C@@H]1[C@H](C2)N(C)CC3	.	.	.	i	.	.
